Laboratory results from PubChem BioAssay AID588358 (NMMLSC, 2011).
Hit rate of the full screen: of about 310,000 compounds, about 1,500 (0.48%) were called active. The entries come from a sample that favours actives as a whole. Values without a mark were called inactive.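 The calls were made as follows: active = binding more than 3 SD below its plate's average and above zero; inconclusive = below that plate limit but binding exactly zero; inactive = the rest.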

Target: Desmoglein-3 (Homo sapiens) (UniProt P32926)
Test: blockers of anti-DSG3 scFv binding – biochemical, bead-based, flow cytometry, scFv-GFP, primary screen (AID 588358);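 also: hits lower antibody fragment binding to DSG3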
Details: DSG3-coupled beads, at 10 µM, stronger effect = lower value

Desmoglein-3 (Homo sapiens), sequence (P32926 whole entry, looked up, the tested form may be a part): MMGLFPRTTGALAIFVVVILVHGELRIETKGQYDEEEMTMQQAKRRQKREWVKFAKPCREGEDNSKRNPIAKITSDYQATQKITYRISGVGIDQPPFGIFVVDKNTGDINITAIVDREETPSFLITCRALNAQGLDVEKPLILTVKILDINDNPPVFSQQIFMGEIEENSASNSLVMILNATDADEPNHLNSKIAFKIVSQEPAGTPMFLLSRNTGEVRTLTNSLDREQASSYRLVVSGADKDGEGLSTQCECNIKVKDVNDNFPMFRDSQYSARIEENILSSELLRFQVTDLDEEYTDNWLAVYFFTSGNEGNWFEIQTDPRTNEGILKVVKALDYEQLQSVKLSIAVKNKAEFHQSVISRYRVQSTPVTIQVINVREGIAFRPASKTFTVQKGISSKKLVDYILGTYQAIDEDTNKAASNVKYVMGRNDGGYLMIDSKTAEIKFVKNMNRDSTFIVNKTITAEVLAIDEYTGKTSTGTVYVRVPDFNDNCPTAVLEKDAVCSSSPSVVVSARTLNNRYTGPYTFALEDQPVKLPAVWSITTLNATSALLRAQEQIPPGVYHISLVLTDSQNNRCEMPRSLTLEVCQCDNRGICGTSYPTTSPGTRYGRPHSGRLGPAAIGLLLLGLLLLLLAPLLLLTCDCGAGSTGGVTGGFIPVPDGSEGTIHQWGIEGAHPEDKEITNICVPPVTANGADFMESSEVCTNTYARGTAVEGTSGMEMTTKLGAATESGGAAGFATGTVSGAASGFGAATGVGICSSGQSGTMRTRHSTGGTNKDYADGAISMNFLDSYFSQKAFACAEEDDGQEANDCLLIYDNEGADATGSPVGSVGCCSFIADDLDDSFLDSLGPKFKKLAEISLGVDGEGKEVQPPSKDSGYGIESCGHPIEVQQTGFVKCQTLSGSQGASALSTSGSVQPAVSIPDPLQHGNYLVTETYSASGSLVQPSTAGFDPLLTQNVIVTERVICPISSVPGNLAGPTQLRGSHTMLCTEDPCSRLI

Compound | binding (percent of control)
c1ccc(CCNC2CCCCCC2)cc1 | 68.9% (active)
CN1CCC[C@@H]1CCO[C@](C)(c1ccccc1)c1ccc(Cl)cc1 | 102%
OC(CNC1CCCCC1)c1ccccc1 (stereo not given) | 107%
c1cc2c(cc1CCNC1CCCCCC1)OCO2 | 97.2%
Cc1ncoc1C(=O)NCC1=C(c2cccc3ccccc23)C[C@@H]2CC[C@H]1N2Cc1ccco1 | 108%
